High-throughput results from PubChem BioAssay.
In the library only some 3.9% were active in any assay of this set; here they are far more common.
NTR1 ag: agonists of human NTR1, primary screen, imaging, U2OS cells, beta-arrestin-GFP, high content | Neurotensin receptor type 1 (Homo sapiens), P30989 | NTR1-U2OS beta-arrestin-GFP spot imaging, agonist mode | activation, % at 20 µM | actives 0.17% (n = 330,000) | AID 493036, 2011;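 active = activation at or above 40% of the spot to cytoplasm intensity ratio, with at least 20 cells analyzed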;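 also: 0% = DMSO without peptide and 100% = 100 nM NTR1 peptide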
Cardio protect: cardioprotection against H2O2-induced cell death, primary screen, uHTS, H9c2 cells, ATPLite luminescence; H9c2 cardiomyocytes, H2O2 injury protection, 2 h; protection from H2O2 cell death, % at 20 µM; actives 0.63% (n = 360,000); AID 588492, 2011;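 active = compounds giving at least 50% protection of heart cells from peroxide-induced death in the single-dose screen, raw or plate-pattern-corrected value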;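 also: 0% = DMSO wells with peroxide and 100% = DMSO wells without peroxide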
ALR H2O2 inh: inhibitors of human ALR sulfhydryl oxidase, primary screen, biochemical, H2O2 detection, HRP-luminol luminescence, single point; FAD-linked sulfhydryl oxidase ALR (Homo sapiens), P55789; purified ALR, DTT oxidation; inhibition, % (concentration not given with the values); actives 3.8% (n = 290,000);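 active = mean replicate inhibition above about 79%, with every replicate also reaching it, limit read from the data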
Target sequence (P55789 whole entry, looked up): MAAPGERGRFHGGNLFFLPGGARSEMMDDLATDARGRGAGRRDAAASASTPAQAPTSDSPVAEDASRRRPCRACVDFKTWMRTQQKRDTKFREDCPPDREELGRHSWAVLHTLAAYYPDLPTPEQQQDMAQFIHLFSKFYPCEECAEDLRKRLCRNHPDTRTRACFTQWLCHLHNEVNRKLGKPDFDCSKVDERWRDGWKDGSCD
UBC9 SUMO inh: inhibitors of in vitro SUMOylation cascade, primary screen, biochemical, HTRF, uHTS | HTRF SUMOylation assay, SAE1/SAE2 + UBC9 | AID 2006, 2009 | inhibition, % at 35 µM | SUMO-conjugating enzyme UBC9 (Homo sapiens), P63279 | actives 0.36% (n = 290,000); in the data active = inhibition above about 50%, passing the limit was not always enough
Target sequence (P63279 whole entry, looked up): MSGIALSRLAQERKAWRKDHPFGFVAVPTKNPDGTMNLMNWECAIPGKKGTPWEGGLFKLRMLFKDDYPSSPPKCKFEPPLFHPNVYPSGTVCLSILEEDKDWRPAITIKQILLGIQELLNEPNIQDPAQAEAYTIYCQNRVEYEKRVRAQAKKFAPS
An asterisk follows results filed as active; . = not tested or not shown; ! = repeats disagree.

SMILES | NTR1 ag | Cardio protect | ALR H2O2 inh | UBC9 SUMO inh
CC1(C)CC(=O)C2=C(C1)OC(/N=C/N1CCCC1)=C(C#N)C2c1ccccc1 (configuration not stated) | -0.4 | -0.7 | -8.4 | 1.9
Cc1onc(-c2ccccc2)c1-c1n[nH]c(=S)n1-c1ccc(C(=O)O)cc1 | -0.7 | -1.9 | 88.8* | 11.6
CCOc1ccccc1N1CCN(C(=O)NCc2ccc(C)cc2)CC1 | -0.4 | 4.1 | -6.2 | -11.2
Cc1nn(-c2ccccc2)c2sc(C(=O)NNC(=O)COc3ccccc3)cc12 | 1.9 | 15.4 | -4.7 | 55.4*
Cc1cc2n(n1)C(c1ccccc1Cl)Nc1ccccc1-2 (configuration not stated) | 0.8 | 2.0 | 98.2* | -11.7
O=C(CCS(=O)(=O)c1ccccc1)NC1CCCCC1 | 0.6 | 1.4 | 83.6* | 2.1
COc1ccc(NC(=O)CSCc2ccccc2C)cc1 | 0.3 | 2.1 | 84.0* | -10.5
CCOC(=O)c1c(NC(=O)COc2cccc3c2CCN(C)C3=O)sc2c1CCC2 | 10.6 | -13.7 | 87.3* | -28.3
O=[N+]([O-])c1ccc(-c2cnc(NO)nc2)cc1 | 0.5 | 14.8 | 99.1* | 2.1
CCN(CC)C(=O)CSc1nc(O)c(Cc2ccc(OC)cc2)c(=O)[nH]1 | 0.1 | 0.7 | 98.0* | 0.8
CC1(C)Nc2ccccc2N(Cc2ccc([N+](=O)[O-])cc2)C1=O | 0.7 | -2.2 | 95.8* | 14.0
Cc1cccc(-c2nnc3n2N=C(c2ccccc2)CS3)c1 | 1.3 | -4.9 | 2.5 | 20.5
CNC[C@H]1Oc2ccc(NC(=O)Nc3ccc(OC)cc3)cc2C(=O)N([C@@H](C)CO)C[C@H]1C | -2.1 | . | . | .
Cc1ccc(-c2nc(COC(=O)C3=NN(c4ccccc4)C(=O)CC3)cs2)cc1 | 4.7 | -8.0 | 98.6* | .
CC(=O)Nc1ccc(SC[C@H](Cc2ccccc2)N2CC[C@@H](C(C)(C)C)CCC2=O)cc1 | 8.3 | -2.8 | 98.7* | .
O=C(O)C(Oc1ccc2c(c1)oc(=O)c1ccccc12)c1ccccc1 (configuration not stated) | 1.4 | 1.3 | 0.2 | 16.6
COc1ccc(C(=O)COC(=O)C(CCCCN2C(=O)C3C4C=CC(C4)C3C2=O)N2C(=O)C3C4C=CC(C4)C3C2=O)cc1 (configuration not stated) | 1.4 | 74.9* | . | -2.1
COc1ccc(C2OC(=O)CC2C(=O)NC2CCCCCC2)cc1OC (configuration not stated) | 3.5 | 5.5 | 52.5 | 0.7
COc1ccc(NC(=O)c2cccnc2N2CCCC2)cc1 | 3.4 | 6.3 | 99.0* | -14.9
COc1cc(=O)[nH]c(SCc2c(F)c(F)c(F)c(F)c2F)n1 | -0.6 | 11.9 | 7.3 | -7.5
CC1Oc2cc3oc4c(O)c(O)ccc4c(=O)c3c(O)c2C1(C)C (configuration not stated) | 5.6 | -5.2 | 98.1* | .
C=CCc1c(C)nc(SCc2nc3ccccc3c(=O)[nH]2)[nH]c1=O | -1.0 | 15.8 | 7.4 | 8.7
COc1ccc(/C=N/NC(=O)c2cccc(OC(F)(F)C(F)F)c2)cc1O | 0.4 | 0.8 | 96.2* | 1.5
CSc1ncccc1C(=O)Nc1ccc(S(=O)(=O)Nc2nccs2)cc1 | -1.5 | -0.1 | 20.2 | 12.3
CN(CC(=O)Nc1ccccc1-c1ccccc1)Cc1ccccc1Cl | 12.1 | -2.2 | -3.6 | -1.2
SMILES | NTR1 ag | Cardio protect | ALR H2O2 inh | UBC9 SUMO inh
CC(C)C(=O)NC(=S)Nc1ccccc1N1CCN(C(=O)c2ccc(Cl)cc2)CC1 | 6.6 | 51.9* | -5.9 | 2.1
Cc1ccc(-n2c([C@@H]3C[C@H]3c3ccccc3)n[nH]c2=S)cc1 | 0.0 | 3.8 | 84.8* | 3.4
COc1cc2ccc(=O)oc2cc1O | -2.2 | 5.0 | 97.9* | .
COc1ccc(-c2ccc3c(c2)S(=O)(=O)c2cccc(C(=O)N4CCN(c5c(Cl)cncc5Cl)CC4)c2C3=O)cc1OC | -0.2 | 66.4* | -0.9 | .
Cc1ccc(-c2csc3ncnc(SCC(=O)Nc4nnc(C)s4)c23)cc1 | 3.7 | -4.8 | -3.4 | -6.2
O=C1c2ccccc2NC(c2ccc(-c3ccc(Br)cc3)o2)N1O (configuration not stated) | 7.3 | 64.7* | 3.8 | 16.5
COc1ccc(CCN2C(=O)C3C4C=CC(C5CC45)C3C2=O)cc1OC (configuration not stated) | 1.5 | -6.6 | . | -11.5
COc1cc(/C=C(/C(=O)c2cccs2)c2nc3ccccc3[nH]2)cc(OC)c1O | 25.1 | -14.3 | 99.7* | 4.1
CC(=O)C1=C(O)C(=O)N(c2ccc(O)cc2)C1c1cccc(F)c1 (configuration not stated) | 0.0 | -1.1 | 81.8* | 4.3
C1=C(c2sc3ccccc3c2-c2ccc(OCCN3CCOCC3)cc2)CCCC1 | 1.4 | -4.6 | -6.1 | .
Oc1ccc2c(c1)oc1cc(O)ccc12 | 0.6 | -5.0 | 98.8* | -12.4
O=S1(=O)[C@H]2C[C@@H]3C=C[C@@]2(CN1Cc1ccccc1F)O3 | -0.6 | 4.3 | 10.9 | 0.1
Cn1c(SCC(=O)c2cc3ccccc3o2)nnc1-c1ccccc1 | -2.4 | 8.2 | 96.7* | -2.9
CC(=O)c1ccc(NC(=O)N2CCN(c3cccc(Cl)c3)CC2)cc1 | -1.6 | -24.4 | -0.7 | -6.0
COc1ccc(N2CCN(Cc3nc4c(c(=O)n(C)c(=O)n4C)n3C(C)C(C)=O)CC2)cc1 (configuration not stated) | 0.5 | -4.3 | 88.5* | -9.4
O=C(Nc1ccccc1N1CCCC1)c1cccnc1Cl | 2.0 | 14.4 | 49.8 | 19.9
COc1ccccc1NS(=O)(=O)c1cccc(C(=O)N/N=C/c2c(CO)cnc(C)c2O)c1 | 0.3 | 52.5* | 25.1 | .
COC(=O)c1cccc(C(=O)N2CCCC(Nc3ccc(C)c(C)c3)C2)c1 (configuration not stated) | -0.2 | 0.7 | 98.1* | .
O=C(Nc1cccnc1)c1cccc(S(=O)(=O)N2CCc3ccccc32)c1 | 0.2 | -2.7 | 2.0 | 1.0
CC(C)(C)C(=O)NCCCc1ccccc1 | -1.1 | 7.5 | 4.2 | 9.7
CCOC(=O)c1cnc(-n2nc(C)cc2C)nc1NCc1ccc2c(c1)OCO2 | 3.1 | 16.5 | -26.3 | 13.5
N#Cc1nc(-c2ccco2)oc1NCCc1ccccc1 | -1.1 | 3.1 | 98.3* | 5.9
O=[N+]([O-])c1ccccc1/C=N/n1c(C2CCCCC2)n[nH]c1=S | 2.6 | 0.0 | 96.6* | 0.2
Cc1ccc(S(=O)(=O)NCC(=O)OCc2csc(CC(=O)Nc3ccccc3C)n2)cc1C | . | 2.5 | . | .
Cn1c(NCc2ccco2)nc2c1c(=O)n(Cc1ccc(Cl)cc1)c(=O)n2C | 1.3 | 51.2* | -7.2 | -9.9
SMILES | NTR1 ag | Cardio protect | ALR H2O2 inh | UBC9 SUMO inh
Cc1ccc(NC(=O)c2ccc(C)c(S(=O)(=O)N3CCOCC3)c2)nc1 | -1.7 | 4.5 | . | .
Cc1ccc(NC(=O)CSc2nc3c(c(=O)[nH]2)CCC3)cc1C | 1.3 | -4.0 | 18.0 | -17.9
Cc1nnc(SCC(=O)c2ccccc2F)n1Cc1ccccc1 | 2.7 | 6.7 | 93.8* | 6.5
COc1cccc(-c2cc(C(F)(F)F)nc(NCc3ccco3)n2)c1 | 0.8 | -20.4 | -0.3 | -0.8
COc1cccc(/C=N/Nc2nc3ccccc3[nH]2)c1OC | -1.1 | 0.2 | . | 6.5
N#CC(=Cc1ccc(-c2ccccc2)cc1)C(=O)c1ccccc1 | . | -4.4 | . | .
O=c1c2cccc3c(N4CCOCC4)ccc(c32)c2nc3ccccc3n12 | . | . | . | 28.9
CCn1ncc(Br)c1C(=O)NC(C)c1ccccc1 (configuration not stated) | -1.5 | -15.5 | . | -12.1
Cc1cc(NS(=O)(=O)c2ccccc2)c(C)c(Cl)c1O | -1.0 | -8.9 | 99.9* | 9.0
